We go through five compounds from PubChem BioAssay.

A short description of assay [1]: yeast TOR pathway RPL19A-GFP modulators, primary screen, cell-based, S. cerevisiae, multiplex flow cytometry (AID 1862; in the data active means percent of DMSO control GFP below about 86%;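 further: lower values mimic rapamycin by blocking the RPL19A rise seen in DMSO cells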). Particulars: S. cerevisiae RPL19A-GFP strain, flow cytometry fluorescence, 3 h; at 10 µM; stronger effect = lower value. (A flow cytometer gives signals particle by particle.)
Assay [2] is described as follows: modulators of MEP2-GFP levels in yeast, primary screen, S. cerevisiae, multiplex flow cytometry (AID 1867).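 Further: median GFP channel fluorescence of barcode-gated MEP2-GFP cells measured by flow cytometry.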 Particulars: S. cerevisiae MEP2-GFP strain, 3 h, at 10 µM, stronger effect = higher value, 100% means same as DMSO wells.
The nature of assay [3]: modulators of CIT2-GFP expression in yeast, primary screen, S. cerevisiae, GFP fusion, multiplex flow cytometry (AID 1870;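 active means percent response above a set limit, the screen-wide mean plus 3 SD, cut at about 130% in these data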;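 further: barcoded CIT2-GFP strain pooled with four other GFP strains with rapamycin as positive control; median GFP fluorescence per well over plate mean of DMSO wells so 100% = DMSO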). Particulars: 3 h, at 10 µM, stronger effect = higher value.
A short description of assay [4]: modulators of LAP4-GFP expression in yeast, primary screen, S. cerevisiae, multiplex flow cytometry (AID 1873;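 active means GFP signal, as percent of the solvent control, above the screen mean plus 3 SD, about 149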). Particulars: 3 h, at 10 µM, stronger effect = higher value.
The nature of assay [5]: modulators of AGP1-GFP expression in yeast TOR pathway, primary screen, cell-based, multiplex flow cytometry, S. cerevisiae (AID 1887;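 active means GFP signal above the screen-wide mean plus 3 SD, that is over about 124.5% of the solvent control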;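 further: AGP1-GFP fusion strain of S. cerevisiae within a five-strain barcoded multiplex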). Particulars: 3 h, at 10 µM, stronger effect = higher value.
Assay [6] is described as follows: inhibitors of CD8+ T cell-vesicle binding, pilot screen, LFA-1/ICAM-1 modulator project, MLPCN validation set, flow cytometry (AID 2523;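 active means response below a set limit, under 55% cells CD8-positive and vesicle-bound, and CD8 cells' 90th-percentile brightness under 279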;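 on vesicle binding response: mean PE anti-B7-1 fluorescence of CD8+ cells relative to row control; 100% = QL9-loaded vesicles with DMSO vehicle in the same plate row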). The settings on record: 2C mouse CD8+ T cells, at 7 µM, stronger effect = lower value; double positive events: measured here: CD8+/vesicle+ event percentage.
Assay [7] deals with Integrin beta-1 (Homo sapiens) + Integrin alpha-4 (Homo sapiens) (UniProt P13612+P05556). In words: inhibition of HUTS-21 binding to VLA-4, pilot screen, VLA-4 allosteric modulator project, U937 cells, HUTS-21 mAb, flow cytometry, validation set (AID 2674;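 active means inhibition above 50%, about 3 SD of the validation set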;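 further: antibody binding induced by the VLA-4 ligand LDV present at three times its Kd; 0% = LDV ligand with antibody and no compound and 100% = antibody without LDV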). The settings on record: HUTS-21 LIBS mAb binding, at 6.7 µM, stronger effect = higher value, binding induced by LDV ligand.
Chain of Integrin beta-1 (Homo sapiens) + Integrin alpha-4 (Homo sapiens) (P05556 whole entry, looked up): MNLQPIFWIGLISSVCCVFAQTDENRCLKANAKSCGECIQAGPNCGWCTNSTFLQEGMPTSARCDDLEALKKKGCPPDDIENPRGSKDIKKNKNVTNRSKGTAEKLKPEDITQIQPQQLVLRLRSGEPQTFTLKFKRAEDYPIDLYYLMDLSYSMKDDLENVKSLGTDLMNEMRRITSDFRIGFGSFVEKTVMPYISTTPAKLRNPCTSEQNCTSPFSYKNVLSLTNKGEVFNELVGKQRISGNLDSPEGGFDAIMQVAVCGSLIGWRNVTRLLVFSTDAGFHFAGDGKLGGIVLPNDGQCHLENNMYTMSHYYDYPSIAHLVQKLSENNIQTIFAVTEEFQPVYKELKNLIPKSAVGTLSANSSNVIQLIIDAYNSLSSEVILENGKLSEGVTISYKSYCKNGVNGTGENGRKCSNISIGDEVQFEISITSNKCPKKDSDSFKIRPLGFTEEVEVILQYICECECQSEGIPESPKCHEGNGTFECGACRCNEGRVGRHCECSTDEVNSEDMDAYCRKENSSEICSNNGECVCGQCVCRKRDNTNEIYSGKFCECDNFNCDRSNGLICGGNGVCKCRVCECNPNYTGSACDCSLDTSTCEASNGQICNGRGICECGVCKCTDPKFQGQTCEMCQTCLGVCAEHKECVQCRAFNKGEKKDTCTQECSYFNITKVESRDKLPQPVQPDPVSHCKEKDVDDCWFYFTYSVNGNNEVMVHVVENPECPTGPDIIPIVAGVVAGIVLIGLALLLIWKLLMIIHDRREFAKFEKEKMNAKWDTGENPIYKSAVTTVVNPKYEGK
Chain of Integrin beta-1 (Homo sapiens) + Integrin alpha-4 (Homo sapiens) (P13612 whole entry, looked up): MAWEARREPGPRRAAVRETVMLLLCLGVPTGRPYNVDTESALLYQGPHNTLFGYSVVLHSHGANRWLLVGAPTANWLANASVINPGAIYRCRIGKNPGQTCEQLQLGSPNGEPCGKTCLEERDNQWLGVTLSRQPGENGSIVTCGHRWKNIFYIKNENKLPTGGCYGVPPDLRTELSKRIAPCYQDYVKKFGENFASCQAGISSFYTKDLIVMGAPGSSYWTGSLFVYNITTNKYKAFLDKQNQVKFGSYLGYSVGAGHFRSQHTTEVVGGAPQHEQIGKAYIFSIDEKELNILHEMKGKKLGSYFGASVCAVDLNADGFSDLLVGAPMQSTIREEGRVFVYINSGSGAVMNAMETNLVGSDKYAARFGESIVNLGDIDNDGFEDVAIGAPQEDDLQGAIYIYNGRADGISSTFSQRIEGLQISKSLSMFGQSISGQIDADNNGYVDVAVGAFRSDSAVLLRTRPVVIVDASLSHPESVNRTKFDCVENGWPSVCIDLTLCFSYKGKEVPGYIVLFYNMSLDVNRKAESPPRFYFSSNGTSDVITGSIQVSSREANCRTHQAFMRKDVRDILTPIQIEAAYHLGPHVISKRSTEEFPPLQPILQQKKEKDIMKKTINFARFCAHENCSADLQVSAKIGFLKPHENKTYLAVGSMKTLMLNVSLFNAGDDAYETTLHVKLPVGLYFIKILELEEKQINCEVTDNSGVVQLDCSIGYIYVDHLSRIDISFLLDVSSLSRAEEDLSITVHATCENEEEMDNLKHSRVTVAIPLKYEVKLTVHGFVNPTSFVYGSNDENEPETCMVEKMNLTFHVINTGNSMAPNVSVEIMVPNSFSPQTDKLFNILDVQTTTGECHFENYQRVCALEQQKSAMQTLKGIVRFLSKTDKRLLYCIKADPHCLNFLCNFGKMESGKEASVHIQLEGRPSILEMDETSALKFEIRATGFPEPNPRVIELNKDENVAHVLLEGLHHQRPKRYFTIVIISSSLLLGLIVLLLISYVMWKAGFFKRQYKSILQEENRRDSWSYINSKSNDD
Assay [8] is described as follows: superoxide lowering in aged yeast cells, pilot screen, validation compound set (AID 2706;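 active means superoxide response below 65% of plate, a cut near 3 SD across the whole screen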;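 further: yeast exposed to compound for one week at 30 degrees C before staining; 100% = mean of all compound wells on the same plate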). The settings on record: S. cerevisiae aging, superoxide DHE fluorescence; at 10 µM; stronger effect = lower value.
Assay [9] concerns the target Beta-adrenergic receptor kinase 1 (Homo sapiens) (UniProt P25098). As to the kind of experiment: GRK2 binders displacing RNA aptamer, biochemical, validation, human GRK2, bead flow cytometry (AID 488806;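 active means aptamer binding inhibition above 30%, about 3 SD of noise from non-fluorescent compounds; inactive means inhibition at or below 30%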). The settings on record: bead-bound GRK2, FAM-aptamer displacement, at 10 µM, stronger effect = higher value.
Assay [10] has as its target Beta-2 adrenergic receptor (Homo sapiens) (UniProt P07550). In words: beta2AR agonists driving receptor internalization, pilot screen, cell-based, FAP fluorogen, flow cytometry, validation set (AID 504459;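 active means percent response above 42, roughly 3 SD of non-fluorescent test compounds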;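 further: agonist-driven loss of surface beta2AR via internalization measured by FAP dye flow cytometry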). The settings on record: Am2.2-beta2AR cells, FAP surface receptor flow cytometry; at 10 µM; stronger effect = higher value.
The target in assay [11] is AP-2 complex subunit beta (Homo sapiens) (UniProt P63010). In words: inhibitors of arrestin peptide binding to AP2, pilot screen, biochemical, validation set, GST-AP2 beads, flow cytometry (AID 504541;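 active means inhibition above 54%, about 3 SD of non-fluorescent compounds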;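 further: AP2 carries R879A mutation and is captured from E. coli lysate; bead-bound FITC arrestin peptide fluorescence measuring arrestin peptide binding to AP2; 0% = DMSO wells and 100% = excess unlabeled arrestin peptide control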). Particulars: FITC arrestin peptide, at 10 µM, stronger effect = higher value, AP2 beta2 appendage fragment, R879A mutant.
Chain of AP-2 complex subunit beta (Homo sapiens) (P63010 whole entry, looked up, the tested form may be a part, one chain of several): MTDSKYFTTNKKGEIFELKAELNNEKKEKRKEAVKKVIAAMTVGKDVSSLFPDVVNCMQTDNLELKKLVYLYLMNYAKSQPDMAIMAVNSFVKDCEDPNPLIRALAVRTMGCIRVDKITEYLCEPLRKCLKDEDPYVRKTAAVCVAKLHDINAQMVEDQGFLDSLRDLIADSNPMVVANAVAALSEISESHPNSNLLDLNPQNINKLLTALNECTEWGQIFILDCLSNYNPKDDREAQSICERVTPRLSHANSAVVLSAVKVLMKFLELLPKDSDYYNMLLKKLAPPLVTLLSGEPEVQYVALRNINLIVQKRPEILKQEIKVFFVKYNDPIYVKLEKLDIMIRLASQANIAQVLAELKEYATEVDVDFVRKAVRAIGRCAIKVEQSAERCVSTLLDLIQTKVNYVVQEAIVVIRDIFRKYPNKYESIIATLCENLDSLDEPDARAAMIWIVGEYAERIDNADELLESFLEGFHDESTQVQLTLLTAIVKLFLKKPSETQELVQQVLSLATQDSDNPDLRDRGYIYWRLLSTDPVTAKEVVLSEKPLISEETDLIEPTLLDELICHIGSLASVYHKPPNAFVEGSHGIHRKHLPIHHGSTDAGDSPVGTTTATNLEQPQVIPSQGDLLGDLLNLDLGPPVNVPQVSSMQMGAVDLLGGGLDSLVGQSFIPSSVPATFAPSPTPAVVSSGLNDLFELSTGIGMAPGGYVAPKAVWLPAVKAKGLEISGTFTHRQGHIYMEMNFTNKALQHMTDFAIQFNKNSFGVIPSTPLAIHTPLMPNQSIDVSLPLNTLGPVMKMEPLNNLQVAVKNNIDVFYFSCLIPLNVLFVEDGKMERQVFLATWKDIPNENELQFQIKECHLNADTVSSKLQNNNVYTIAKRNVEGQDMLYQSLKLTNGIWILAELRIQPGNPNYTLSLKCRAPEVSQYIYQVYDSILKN
The nature of assay [12]: yeast V-ATPase proton transport modulators, S. cerevisiae, pHLuorin, HTS validation (AID 504600; in the data active means response above about 15%;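 further: plate controls were DMSO for no effect and reference compound for full effect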). Particulars: S. cerevisiae pHLuorin cytosolic pH, at 10 µM, stronger effect = higher value.
Assay [13] concerns anti-desmoglein-3 scFv antibody binding to human DSG3. In words: inhibitors of anti-DSG3 scFv binding to DSG3, pilot screen, biochemical, validation compound set, bead-based, flow cytometry (AID 588368;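 active means binding below the plate cutoff, the plate median minus 3 SD, with a reading above zero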;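 further: signal is the median channel fluorescence of bead-bound GFP antibody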). Particulars: Protein G beads, DSG3-Fc, scFv-GFP binding, at 10 µM, stronger effect = lower value.
Assay [14] in a line: inhibitors of fungal efflux pumps CDR1, CDR2, MDR1, pilot screen, validation compound set, multiplex, phenotypic (AID 588506;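 active means efflux inhibition above 0.42, the validation set average plus 4 SD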;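 further: Nile Red retained in cells so higher fluorescence means more efflux inhibition; 0 = negative control wells and 1 = enniatin B 25 µM full block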). The settings on record: S. cerevisiae pump-expressing triplex, Nile Red efflux flow cytometry; at 10 µM; stronger effect = higher value; the pumps come from Candida albicans.
Assay [15] addresses ATP-binding cassette sub-family B member 6 (Homo sapiens) (UniProt Q9NP58). In words: ABCB6 transporter inhibitors, pilot screen, K562-ABCB6 cells, flow cytometry, validation set (AID 588550;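 active means inhibition above the screen-wide mean plus 3 SD, about 51%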;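 further: 0% = DMSO wells and 100% = benzethonium chloride 70 µM positive control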). The settings on record: K562-ABCB6 porphyrin accumulation, 1 h, at 10 µM, stronger effect = higher value.
Assay [16] can be described thus: promoters of myeloid differentiation in arrested cells, primary screen, cell-based, GFP/MAC1 double positive, flow cytometry, validation set (AID 588685;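 active means differentiation response of at least 50%, scaled between solvent and reference control, from cells with both markers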;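 further: compound exposure lasts four days before antibody staining and flow analysis; 0% = DMSO wells and 100% = 5 µM fulvestrant positive control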). The settings on record: ER-HoxA9 marrow cells, stronger effect = higher value, normalized: vehicle 0, fulvestrant 100.

Records with an inconclusive call do not appear. Calls of active or inactive are those of the source.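 How the source made its calls, unless noted: active means GFP response, as percent of the DMSO control, above the screen-wide mean plus 3 SD, about 139; inconclusive means no response measured because the compound's own fluorescence interfered; inactive means the rest.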

Chain of ATP-binding cassette sub-family B member 6 (Homo sapiens) (Q9NP58 whole entry, looked up): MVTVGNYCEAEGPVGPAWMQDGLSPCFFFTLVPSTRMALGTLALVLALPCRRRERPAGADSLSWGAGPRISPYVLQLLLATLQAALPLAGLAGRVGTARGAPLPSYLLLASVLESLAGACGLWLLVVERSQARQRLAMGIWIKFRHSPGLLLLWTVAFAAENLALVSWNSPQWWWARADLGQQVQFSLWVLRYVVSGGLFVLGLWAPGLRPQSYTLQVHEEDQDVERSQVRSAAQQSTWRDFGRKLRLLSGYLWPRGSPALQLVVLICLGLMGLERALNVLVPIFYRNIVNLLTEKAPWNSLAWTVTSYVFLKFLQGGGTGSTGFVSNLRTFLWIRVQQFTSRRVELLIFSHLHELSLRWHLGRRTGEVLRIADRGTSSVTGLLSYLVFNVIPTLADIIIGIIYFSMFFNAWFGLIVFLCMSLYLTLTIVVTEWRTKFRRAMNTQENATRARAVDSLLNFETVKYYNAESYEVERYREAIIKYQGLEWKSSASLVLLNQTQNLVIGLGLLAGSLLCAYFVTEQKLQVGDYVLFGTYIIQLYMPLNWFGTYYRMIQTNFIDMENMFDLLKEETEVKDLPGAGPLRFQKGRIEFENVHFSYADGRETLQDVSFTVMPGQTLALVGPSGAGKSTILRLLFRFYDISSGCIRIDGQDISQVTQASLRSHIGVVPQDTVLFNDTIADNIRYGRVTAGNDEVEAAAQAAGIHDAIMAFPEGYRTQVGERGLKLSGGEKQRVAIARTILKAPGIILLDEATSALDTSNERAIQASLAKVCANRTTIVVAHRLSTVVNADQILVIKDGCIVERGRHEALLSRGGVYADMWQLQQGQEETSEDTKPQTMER
Chain of Beta-adrenergic receptor kinase 1 (Homo sapiens) (P25098 whole entry, looked up): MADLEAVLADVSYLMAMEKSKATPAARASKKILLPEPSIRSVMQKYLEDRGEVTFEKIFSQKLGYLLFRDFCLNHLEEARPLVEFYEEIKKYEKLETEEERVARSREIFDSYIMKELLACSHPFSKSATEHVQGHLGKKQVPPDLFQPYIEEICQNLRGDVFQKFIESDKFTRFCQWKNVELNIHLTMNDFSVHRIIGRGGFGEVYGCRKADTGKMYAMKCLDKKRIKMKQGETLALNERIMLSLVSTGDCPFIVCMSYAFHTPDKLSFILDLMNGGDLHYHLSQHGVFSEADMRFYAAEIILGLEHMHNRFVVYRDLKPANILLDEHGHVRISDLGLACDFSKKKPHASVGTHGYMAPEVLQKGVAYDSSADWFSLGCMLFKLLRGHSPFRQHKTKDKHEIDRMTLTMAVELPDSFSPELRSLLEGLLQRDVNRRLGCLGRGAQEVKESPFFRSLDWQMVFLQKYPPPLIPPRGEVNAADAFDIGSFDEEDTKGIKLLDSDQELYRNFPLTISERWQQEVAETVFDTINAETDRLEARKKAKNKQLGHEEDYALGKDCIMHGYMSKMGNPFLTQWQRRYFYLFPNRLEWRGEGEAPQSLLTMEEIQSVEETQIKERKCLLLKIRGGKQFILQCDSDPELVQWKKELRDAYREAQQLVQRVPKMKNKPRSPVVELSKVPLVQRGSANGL
Chain of Beta-2 adrenergic receptor (Homo sapiens) (P07550 whole entry, looked up): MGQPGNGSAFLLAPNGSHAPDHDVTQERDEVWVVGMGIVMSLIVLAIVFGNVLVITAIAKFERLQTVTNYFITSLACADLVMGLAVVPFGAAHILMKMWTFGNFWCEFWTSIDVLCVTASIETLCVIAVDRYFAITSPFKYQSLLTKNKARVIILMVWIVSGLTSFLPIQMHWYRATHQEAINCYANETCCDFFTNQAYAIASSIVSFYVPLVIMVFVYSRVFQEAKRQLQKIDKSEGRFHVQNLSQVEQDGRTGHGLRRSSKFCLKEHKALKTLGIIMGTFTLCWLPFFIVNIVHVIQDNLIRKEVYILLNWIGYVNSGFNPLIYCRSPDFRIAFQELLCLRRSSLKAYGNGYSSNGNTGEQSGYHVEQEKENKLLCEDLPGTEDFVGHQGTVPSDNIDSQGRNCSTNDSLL

As usually defined, the inhibition is the relative decrease from the control value, in per cent. As for `O=C(CCc1ccccc1)Nc1ccccc1C(F)(F)F`, in assay [1], the percent of DMSO control GFP was 103% (inactive). The GFP response vs DMSO in assay [2] is 105% (inactive); in [4], 94.7% (inactive). The percent response of DMSO control in assay [3] was 107% (inactive). Further, the GFP response, % of DMSO in assay [5] is 103% (inactive). In assay [6], the double positive events stood at 64.1%. In [6], the vesicle binding response was 240% (inactive). Besides, the inhibition is 2.66% (inactive) in [7], -5.17% (inactive) in assay [11] and -2% (inactive) in assay [15]. Moreover, the superoxide response (% of plate) in assay [8] is 96.3% (inactive). Moreover, the aptamer binding inhibition in assay [9] was 1% (inactive). Also, the response in assay [10] is -5.39% (inactive); in assay [12], 2.37% (inactive). Besides, the binding (% of control) in assay [13] was 100% (inactive). Besides, the efflux inhibition (fraction of control) in assay [14] is 0.18 (inactive). Further, the differentiation response in assay [16] is 0.24% (inactive).
As to `Cn1c([N+](=O)[O-])cnc1COC(N)=O`, the percent of DMSO control GFP in assay [1] was 92.8% (inactive). Moreover, the results for the GFP response vs DMSO in [2] and in assay [4] were 136% (inactive) and 83.6% (inactive), respectively. Moreover, in assay [3], the percent response of DMSO control was 103% (inactive). In addition, in assay [5], the GFP response, % of DMSO is 88.9% (inactive). The double positive events in assay [6] is 62.7%. Besides, the vesicle binding response in assay [6] is 157% (inactive). Moreover, the inhibition in assay [7] is 8.4% (inactive); in [11] it was -5.93% (inactive); in assay [15] it was 11% (inactive). Further, in assay [8], the superoxide response (% of plate) was 98.7% (inactive). Also, in [9], the aptamer binding inhibition is 4% (inactive). Moreover, the response in assay [10] was 5.28% (inactive); in [12], -3.52% (inactive). For the same compound, the binding (% of control) in assay [13] was 105% (inactive). Further, the efflux inhibition (fraction of control) in assay [14] was -0.35 (inactive). Also, the differentiation response in [16] is -3.28% (inactive).
Consider `Cc1ccc(S(=O)(=O)N[C@@H](Cc2ccccc2)C(=O)CCl)cc1`, for which, in assay [1], the percent of DMSO control GFP was 99.2% (inactive). Besides, the GFP response vs DMSO in assay [2] was 91.8% (inactive); in assay [4], 108% (inactive). For the same compound, the percent response of DMSO control in assay [3] was 92.5% (inactive). Also, in assay [5], the GFP response, % of DMSO is 107% (inactive). In addition, the double positive events in assay [6] was 59.9%. Moreover, in assay [6], the vesicle binding response is 101% (inactive). The inhibition in [7] was 48.3% (inactive); in assay [11], -2.91% (inactive); in [15], 9% (inactive). Moreover, the superoxide response (% of plate) in [8] was 100% (inactive). Further, the aptamer binding inhibition in [9] is 8% (inactive). Also, the response is 11.3% (inactive) in assay [10] and -3.47% (inactive) in assay [12]. Further, in assay [13], the binding (% of control) was 99% (inactive). The efflux inhibition (fraction of control) in assay [14] was 0.04 (inactive). Further, the differentiation response in assay [16] is -4% (inactive).
Turning to `OCCN1CCN(CCCN2c3ccccc3Sc3ccc(C(F)(F)F)cc32)CC1`, the percent of DMSO control GFP in assay [1] is 104% (inactive). Also, the GFP response vs DMSO in [2] was 104% (inactive); in [4], 101% (inactive). The percent response of DMSO control in assay [3] was 92.5% (inactive). Moreover, the GFP response, % of DMSO in [5] was 115% (inactive). Moreover, the double positive events in assay [6] was 62.1%. In addition, in [6], the vesicle binding response was 176% (inactive). Moreover, the inhibition in assay [7] is 70.4% (active); in assay [11], 13.1% (inactive); in assay [15], 11% (inactive). Moreover, in [8], the superoxide response (% of plate) is 90.7% (inactive). In assay [9], the aptamer binding inhibition was -4% (inactive). Further, the figures for the response in assay [10] and in assay [12] were 26.4% (inactive) and 0.87% (inactive), respectively. Also, the binding (% of control) in assay [13] is 111% (inactive). In addition, the efflux inhibition (fraction of control) in [14] was -0.04 (inactive). In assay [16], the differentiation response was 0.92% (inactive).
With `C[N+](C)(C)CCOP(=O)([O-])OC[C@H](O)CO`, the percent of DMSO control GFP in assay [1] is 103% (inactive). In addition, the GFP response vs DMSO is 103% (inactive) in [2] and 108% (inactive) in [4]. The percent response of DMSO control in assay [3] is 105% (inactive). In addition, the GFP response, % of DMSO in assay [5] is 114% (inactive). In [6], this compound yielded a double positive events of 60.1%. The vesicle binding response in assay [6] was 133% (inactive). The figures for the inhibition in assay [7], in assay [11] and in assay [15] were -3.77% (inactive), -6.21% (inactive) and 22% (inactive), respectively. Further, the superoxide response (% of plate) in assay [8] was 94.8% (inactive). Further, the aptamer binding inhibition in assay [9] is 1% (inactive). For the same compound, the response was 2.22% (inactive) in assay [10] and 0.86% (inactive) in assay [12]. In addition, the binding (% of control) in assay [13] was 102% (inactive). Moreover, in assay [14], the efflux inhibition (fraction of control) was 0.25 (inactive). The differentiation response in assay [16] is -6.03% (inactive).
